Measured values published in PubChem BioAssay (NCATS).
Where “and” joins values, the source holds several entries; their conditions need not be identical. Identical values can stand only once. A number with no mark means an inactive call. Results filed as inconclusive are left out. Calls of active or inactive are those of the source. Unless noted, the call rests on the fitted dose curve; in most records, active means well fitted inhibition curve with a large enough effect; inconclusive means small, poorly fitted or top-dose-only effect; inactive means flat fitted curve, though single readings scatter. Where a SMILES comes first, the peptide text is derived from it. Bridges are numbered along the chain shown (N, C = ends). [ ]: non-standard residue; d: D form. The star is where a group is joined. ξ: configuration not given here. d(aThr) = C[C@@H](O)[C@@H](N)C(=O)O; ξThr(3R) = C[C@@H](O)C(N)C(=O)O; X3 = CC[C@@H](C)CCCCC(=O)*; dDab = NCC[C@@H](N)C(=O)O

Experiments:
[1] = Drug repurposing screens with cells derived from glioblastoma tumor samples (AID 1345199); settings: GBM patient neurospheres viability, ATP luminescence, 48 h; further: nearly all actives have a fitted effect of over 40% in size; further: potency means the concentration at half of the fitted maximal effect; on activity, negative = cell killing: on the % scale 0 is the no-effect control and ±100 the full control effect
In short: (§1)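 Primary testing used CD133+ neurospheres from four GBM patients, seven concentrations, 48 h exposure and ATP-based viability; confirmation added three slower-growing patient lines.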

astro = control astrocytes; experiment: as above; settings: viability, ATP luminescence, 48 h; series mostly up to 45.9 µM
In short: as §1

[2] = molecular target: Nuclear receptor subfamily 1 group I member 2 (Rattus norvegicus) (UniProt Q9R1A7); experiment: qHTS assay for small molecule activators of the rat pregnane X receptor (rPXR) signaling pathway (AID 651751; call rule not given here; further: 0% is about no effect); settings: rPXR reporter cells, luciferase (One-Glo), 24 h
[3] = qHTS assay for small molecule activators of the human pregnane X receptor (PXR) signaling pathway (AID 720659; call rule not given here; further: 0% is about no effect); settings: DPX-2 HepG2 CYP3A4-luciferase, 24 h; series mostly up to 92.3 µM
[4] = at 45.9 µM (top of the series), tumour line B
[5] = at 46.1 µM (top of the series), tumour line C
[6] = at 45.9 µM (top of the series), tumour line D

Sequence of Nuclear receptor subfamily 1 group I member 2 (Rattus norvegicus) (Q9R1A7 whole entry, looked up): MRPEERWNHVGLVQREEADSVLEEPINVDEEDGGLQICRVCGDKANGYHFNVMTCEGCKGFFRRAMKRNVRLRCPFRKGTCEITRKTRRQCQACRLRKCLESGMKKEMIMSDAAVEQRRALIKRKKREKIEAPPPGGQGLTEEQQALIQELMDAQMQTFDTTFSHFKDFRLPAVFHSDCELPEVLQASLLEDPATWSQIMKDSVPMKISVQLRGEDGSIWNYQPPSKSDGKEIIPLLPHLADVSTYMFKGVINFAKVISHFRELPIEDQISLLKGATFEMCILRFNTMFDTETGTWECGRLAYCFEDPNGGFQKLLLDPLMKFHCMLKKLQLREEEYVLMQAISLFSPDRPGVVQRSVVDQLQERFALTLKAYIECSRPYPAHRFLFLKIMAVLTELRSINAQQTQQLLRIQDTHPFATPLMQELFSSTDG

In the case of `COc1ccccc1N1CCN(CCCC(=O)c2ccc(F)cc2)CC1`, the activity, negative = cell killing [1, 4] is reported as -16%, the Potency ([1]; tumour line A) is reported as 10 µM (active) and the Potency (astro) is reported as “inactive”.
In the case of `CCCCCCCCCc1ccc(OCCOCCO)cc1`, the Potency (astro) is reported as 12.6 µM (active).
In the case of `C=C1CC[C@H](O)CC1=C/C=C1\CCC[C@]2(C)[C@@H]([C@H](C)CCCC(C)(C)O)CC[C@@H]12`, the Potency (astro) is reported as 20 µM (active).
With `O=c1n(CC2CO2)c(=O)n(CC2CO2)c(=O)n1CC1CO1` (stereo not drawn) the max response [2] was -7.41% and -4.4% and the outcome [3] was “inactive”.
For `CCC(=O)c1ccc2c(c1)N(CCCN1CCN(CCO)CC1)c1ccccc1S2`, the Potency (astro) was 17.8 µM (active).
For `CCN(CC)CCOc1ccc2nc(N(C)C)sc2c1`, the Potency (astro) was “inactive”.
For `N=C(N)n1cccn1`, the activity, negative = cell killing [1, 4] was -2.75% and the Potency (astro) was “inactive”.
With `CCN(CC)C(=O)c1cccnc1` the activity, negative = cell killing [1, 4] was -8.29%, the activity, negative = cell killing [1, 5] was -25.5% and the Potency (astro) was “inactive”.
With `CC[C@@H](C)CCCCC(=O)N[C@H](CCN)C(=O)N[C@@H](C(=O)N[C@H](CCN)C(=O)N[C@@H]1CCNC(=O)C([C@@H](C)O)NC(=O)[C@@H](CCN)NC(=O)[C@@H](CCN)NC(=O)[C@@H](CC(C)C)NC(=O)[C@@H](Cc2ccccc2)NC(=O)[C@@H](CCN)NC1=O)[C@@H](C)O` (stereo partly drawn) (X3-[dDab][d(aThr)][dDab][dDab][dDab][dF][dL][dDab][dDab][ξThr(3R)]; lactam 4-C) the activity, negative = cell killing [1, 6] was -10.3%, the activity, negative = cell killing [1, 5] was 4.35% and the Potency (astro) was “inactive”.
With `CC(C)C[C@H](NC(=O)[C@@H](Cc1c[nH]c2ccccc12)NC(=O)[C@H](Cc1ccc(O)cc1)NC(=O)[C@H](CO)NC(=O)[C@H](Cc1c[nH]c2ccccc12)NC(=O)[C@H](Cc1cnc[nH]1)NC(=O)[C@@H]1CCC(=O)N1)C(=O)N[C@@H](CCCN=C(N)N)C(=O)N1CCC[C@@H]1C(=O)NCC(N)=O` the activity, negative = cell killing [1, 4] was -6.78%, the activity, negative = cell killing [1, 5] was -22.9% and the Potency (astro) was “inactive”.
With `CC(=C\c1ccccc1)/C=C1/SC(=S)N(CC(=O)O)C1=O` the activity, negative = cell killing [1, 6] was -25%, the activity, negative = cell killing [1, 5] was -14.3% and the Potency (astro) was “inactive”.
For `C=C1CC[C@H](O)CC1=C/C=C1\CCC[C@]2(C)[C@@H]([C@H](C)CC[C@@H](O)C(C)(C)O)CC[C@@H]12`, the activity, negative = cell killing [1, 4] was -20.7%, the Potency ([1]; tumour line A) was 8.91 µM (active) and the Potency (astro) was “inactive”.
For `CN(C)CCC=C1c2ccccc2C(C)(C)c2ccccc21`, the Potency (astro) was 17.8 µM (active).
With `CN(C)C(=O)CCSC(SCCC(=O)O)c1cccc(/C=C/c2ccc3ccc(Cl)cc3n2)c1` (stereo not drawn) the Potency (astro) was 17.8 µM (active).
In the case of `C=C1c2c(Cl)ccc(O)c2C(O)=C2C(=O)[C@]3(O)C(O)=C(C(N)=O)C(=O)[C@@H](N(C)C)[C@@H]3[C@@H](O)[C@H]12`, the activity, negative = cell killing ([1]; at 20 µM (top of the series), tumour line C) is reported as 3.1%, the activity, negative = cell killing ([1]; at 21.2 µM (top of the series), tumour line D) is reported as -28.3% and the Potency (astro) is reported as “inactive”.
In the case of `O=C(CCCN1CCN2CCCC2C1)c1ccc(F)cc1` (stereo not drawn), the Potency (astro) is reported as “inactive”.
For `CC(C)OC(=O)Nc1ccc2nc(-c3cscn3)[nH]c2c1`, the Potency (astro) was 2.82 µM (active).
For `CCOc1cc(-c2nccc3cc(OC)c(OC)cc23)cc(OCC)c1OCC`, the Potency (astro) was “inactive”.
With `C=C1[C@@H]2CC[C@@H](C2)C1(C)C` the activity, negative = cell killing [1, 4] was -1.58%, the activity, negative = cell killing [1, 6] was -22% and the Potency (astro) was “inactive”.
In the case of `CC[C@@H](C(=O)[C@@H](C)[C@@H](O)[C@H](C)[C@@H]1O[C@@H]([C@@H](CC)C(=O)O)CC[C@@H]1C)[C@H]1O[C@]2(C=C[C@@H](O)[C@]3(CC[C@@](C)([C@H]4CC[C@](O)(CC)[C@H](C)O4)O3)O2)[C@H](C)C[C@@H]1C`, the Potency (astro) is reported as 7.94 µM (active).
For `Cc1cccc(C)c1NC(=O)C1CCCCN1C` (stereo not drawn), the activity, negative = cell killing [1, 4] was -7.34%, the activity, negative = cell killing [1, 5] was 2.03% and the Potency (astro) was “inactive”.
For `COc1ccc2c(c1)OC(C)(C)C(c1ccccc1)C2c1ccc(OCCN2CCCC2)cc1` (stereo not drawn), the Potency (astro) was 35.5 µM (active).
For `CC1=CC(=C(c2ccc(N)cc2)c2ccc(N)cc2)C=CC1=N`, the Potency (astro) was 3.16 µM (active).
In the case of `Cc1ccccn1`, the activity, negative = cell killing [1, 4] is reported as -10.1%, the activity, negative = cell killing [1, 5] is reported as -22.4% and the Potency (astro) is reported as “inactive”.
With `C[N@+]12CCCC[C@@H]1CCC(=C(c1cccs1)c1cccs1)C2` the Potency (astro) was “inactive”.
For `O=C(NNCS(=O)(=O)O)c1ccncc1`, the activity, negative = cell killing [1, 4] was -4.21%, the activity, negative = cell killing ([1]; at 46 µM (top of the series), tumour line A) was -67.1% and the Potency (astro) was “inactive”.
In the case of `CS(=O)(=O)c1ccc([C@@H](O)[C@@H](COC(=O)CN)NC(=O)C(Cl)Cl)cc1`, the activity, negative = cell killing [1, 4] is reported as -20.1%, the activity, negative = cell killing [1, 5] is reported as -21.6% and the Potency (astro) is reported as “inactive”.
For `O=C(O[C@H]1CN2CCC1CC2)N1CCc2ccccc2[C@@H]1c1ccccc1`, the Potency (astro) was “inactive”.
In the case of `Cn1c(=O)c2c(ncn2CCOC(=O)C(C)(C)Oc2ccc(Cl)cc2)n(C)c1=O`, the activity, negative = cell killing [1, 4] is reported as -17%, the activity, negative = cell killing [1, 5] is reported as -18.4% and the Potency (astro) is reported as “inactive”.
For `CNC(=O)C[C@@H](N)C(=O)N[C@@H](C(=O)N[C@@H]1C(=O)N2[C@@H]1SC(C)(C)[C@@H]2C(=O)O)c1ccc(O)cc1`, the activity, negative = cell killing [1, 4] was -11.1%, the activity, negative = cell killing [1, 5] was -11.3% and the Potency (astro) was “inactive”.
With `COC(=O)CC[C@H](N)C(=O)O` the activity, negative = cell killing [1, 4] was -13.7%, the activity, negative = cell killing [1, 6] was -12.9% and the Potency (astro) was “inactive”.
With `CN=C1C=CC(=C(c2ccc(N(C)C)cc2)c2ccc(N(C)C)cc2)C=C1` the Potency (astro) was 11.2 µM (active).
With `O=C(c1cc2ccccc2o1)N1CCN(Cc2ccccc2)CC1` the activity, negative = cell killing [1, 4] was -15.4%, the Potency ([1]; tumour line A) was 11.2 µM (active) and the Potency (astro) was “inactive”.
With `CC[C@@]1([C@@H]2O[C@@H]([C@H]3O[C@@](O)(CO)[C@H](C)C[C@@H]3C)C[C@@H]2C)CC[C@H]([C@]2(C)CC[C@]3(C[C@H](O)[C@@H](C)[C@@H]([C@@H](C)[C@@H](OC)[C@H](C)C(=O)O)O3)O2)O1` (stereo in doubt) the Potency (astro) was 14.1 µM (active).
